Screening data: PubChem BioAssay, National Center for Advancing Translational Sciences (NCATS)
Sampled rows, rich in hits. Any-hit rate of the full collection: about 19%.
LASV entry inh = blocks Lassa virus binding to or entry into cells. AID 540256. Potency, µM (top dose mostly 37.9 µM), for the others: at the highest dose activity change, negative = inhibition, most hits filed as inhibitors. Lassa virus pseudotype entry inhibition, cell reporter. hit rate 1.2% among 300,000; calls by dose curve; tested in HEK293 cells; also: potency is read from the fitted curve at half-maximal effect; % is scaled to controls: 0 for no effect and ±100 for the full control effect; nearly all actives have a fitted effect of over 50% in size
Pf growth 96h = inhibits malaria parasite growth, 96 h | Potency, µM (highest dose often 28.7 µM), for inactives: at the top dose activity change, negative = inhibition, actives largely listed as inhibitors | P. falciparum luciferase reporter growth, 96 h | hit rate 6.9% among 320,000; also: potency is read from the fitted curve at half-maximal effect; % is scaled to controls: 0 for no effect and ±100 for the full control effect
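96 h incubation, 37 C, 5% CO2, of luciferase-reporter P. falciparum-infected RBCs (2% hematocrit, 0.05% parasitemia final) with test compounds; endpoint luminescence.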
MARV entry inh = blocks Marburg virus binding to or entry into cells. Marburg virus pseudotyped entry inhibition, cell reporter. Potency, µM (top dose mostly 37.8 µM), for inactives: at the highest dose activity change, negative = inhibition, most hits filed as inhibitors. hit rate 1.8% among 300,000; calls by dose curve; tested in HEK293 cells; also: potency is read from the fitted curve at half-maximal effect; % is scaled to controls: 0 for no effect and ±100 for the full control effect
Shiga inhibitor = Shiga toxin inhibition. Vero cells, Shiga toxin protein synthesis inhibition reporter. inhibition, % at 38.7 µM. hit rate 9.2% among 290,000; in the data active = inhibition mostly above about 28%, no sharp cut-off; inactive = mostly below about 43%; also: 0% is about no effect
Pf growth 48h = inhibits P. falciparum growth in the first generation, 48 h. P. falciparum luciferase growth in erythrocytes, 48 h. Potency, µM (highest dose often 28.7 µM), for the others: top-dose activity change, negative = inhibition, usual class: inhibitors. hit rate 5.9% among 310,000. AID 504832; also: potency is read from the fitted curve at half-maximal effect; % is scaled to controls: 0 for no effect and ±100 for the full control effect
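A one-generation exposure of luciferase-tagged malaria parasites in RPMI 1640/Albumax erythrocyte culture, 37 C and 5% CO2. Inhibition is inferred from decreased luminescence after adding detection reagent.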
Cycloheximide cs = counter-screen for Shiga toxin inhibitors: cycloheximide protein synthesis inhibition | cell reporter, cycloheximide protein synthesis inhibition counterscreen | max response, % | hit rate 12% among 300,000; in the data active = max response mostly above about 13%, no sharp cut-off; inactive = mostly below about 14%; also: read at 38.3 µM for the half of the compounds with a filed dose; 0% is about no effect
Starred values were filed as active, the others as inactive; ? = inconclusive; . = not tested or not shown; [ ] = dose if it differs, or a comment. Unless noted, calls follow the shape of the dose curve; as a rule, active = well fitted inhibition curve with a large enough effect; inconclusive = small, poorly fitted or top-dose-only effect, or another doubt; inactive = no such curve, though single readings can be large or run the other way.

SMILES	LASV entry inh	Pf growth 96h	MARV entry inh	Shiga inhibitor	Pf growth 48h	Cycloheximide cs
Cc1ccn2c(c1)nc(=O)c1cc(S(=O)(=O)N3CCCCC3)ccc12	4%	0%	9%[46.1 µM]	-8	?	-8
COc1ccccc1C(=O)Nc1c(C(=O)N2CCN(C)CC2)oc2ccccc12	.	-2%	.	-12	?	-2
COc1ccc(OCc2cn(CC(=O)c3ccc(O)cc3)nn2)cc1	5%[46.1 µM]	.	.	.	.	.
COc1ccc(NC(=O)c2ccc(-c3ccccc3)cc2)cc1S(=O)(=O)N1CCOCC1	-3%	-25%	-8%[46.1 µM]	-8	0%	-1
Cn1ncc(Cl)c1C(=O)Nc1ccc2c(c1)CCC2	.	13%	.	77*	17%	44*
CCC(=O)Nc1sc2c(c1C(=O)OC)CCN(Cc1ccccc1)C2	.	-4%	.	-3	?	-1
Cc1ccccc1C(=O)c1cn[nH]c1-c1ccccc1O	.	?	.	7	18%	12
Cc1cccc(OCC(=O)Nc2ccc3c(c2)nc(CCN2CCCCC2)n3C)c1	.	?	.	-7	?	-2
COc1cc(OC)cc(C(=O)OC/C(O)=C(\C#N)c2nc3ccccc3[nH]2)c1	.	47%	.	-2	79%	-3
Cc1ccsc1C(=O)NC(C)c1ccc2c(c1)OCO2 (stereo unspecified)	-1%	15%	10%	-2	9%	-2
Cc1cc(C(=O)N/N=C/c2cc(N=Nc3ccccc3)ccc2O)n[nH]1	11µM*	?	0.5µM*	18	?	17*
O=C1C(Cc2ccccc2)Nc2ncnc(N3CCN(c4ccccc4)CC3)c2N1Cc1ccc(Cl)cc1 (stereo unspecified)	.	9.3µM*	.	.	3.7µM*	.
COc1ccc(Nc2nccc(-c3cccc(N)c3)n2)cc1	.	27%	.	71*	103%	68*
CCCc1nnc(NC(=O)Cn2c(=O)sc3ccccc32)s1	-14%	.	0%	-20	0%	-8
CN(C)Cc1c(O)ccc2c(-c3ccccc3)cc(=O)oc12	?	9.3µM*	13%[46.1 µM]	-13	-9%	-5
CCOc1ccc(C(C)NC(=O)c2ccc3c(c2)NC(=O)C(C)S3)cc1OCC (stereo unspecified)	.	1.9µM*	.	.	2.3µM*	.
O=C(CCNC(=O)c1ccc(Br)cc1)NCC1COc2ccccc2O1 (stereo unspecified)	0%	48%	0%	71*	?	23*
Cc1nc2c(sc(=S)n2Cc2ccco2)c(=O)n1CC(=O)Nc1cc(F)ccc1F	.	?	.	-4	-25%	5
Cc1c(N/C(=N/S(=O)(=O)c2ccc(F)cc2)c2ccccc2)c(=O)n(-c2ccccc2)n1C	.	9%	.	-3	-4%	-2
Cc1cc(C)nc(NC(=O)/C=C/c2ccccc2Cl)n1	-7%	36%	?	70*	76%	45*
Cc1cc(C(=O)N/N=C/c2c3ccccc3cc3ccccc23)n[nH]1	?	19%	?	21	-16%	10
CC(C)(C)c1ccc(C(CC(=O)O)NC(=O)Cc2ccccc2)cc1 (stereo unspecified)	26%[46.1 µM]	-17%	3%[46.1 µM]	-6	18%	-4
N#Cc1ccccc1NC(=O)COC(=O)CSc1nc2ccccc2o1	2%	1µM*	20%[46.1 µM]	-5	26%	1
CC1CCN(Cc2c(C(=O)N/N=C/c3cc(Cl)ccc3O)nnn2-c2nonc2N)CC1	?	3%	3.5µM*	-1	?	-5
COc1ccc(NC(=S)N/N=C/c2ccc(F)c(F)c2)cc1	.	0%	.	41*	-9%	20*
CC(Oc1ccccc1)C(=O)Nc1nc(-c2ccccn2)cs1 (stereo unspecified)	-19%	2.3µM*	-14%[46.1 µM]	.	1.9µM*	.
CCn1cc(C(=O)OCc2ccc(F)cc2)c(=O)c2ccc(C)nc21	-4%	.	0%	0	-22%	-3
CCCC(=O)NC(c1ccccc1Cl)c1c(O)ccc2ccccc12 (stereo unspecified)	?	22%	-8%	-6	10µM*	1
